Test results: PubChem BioAssay (Tox21)
Records with an inconclusive call do not appear. Where a call stands in place of a potency, no number is given. Calls of active or inactive are those of the source. Unless noted, the call rests on the fitted dose curve; in most records, active means well fitted curve in the direction sought with a large enough effect in the repeat runs; inconclusive means weak or mixed curves; inactive means no such curve, though single readings can be large; an effect the other way counts as inactive or inconclusive.

Key:
[1] = biological target: Peroxisome proliferator-activated receptor gamma (Homo sapiens) (UniProt P37231); assay: qHTS assay to identify small molecule agonists of the peroxisome proliferator-activated receptor gamma (PPARg) signaling pathway (AID 743094; active means well fitted activation curve with a large enough effect in the signal ratio in the repeat runs, not every such curve was filed as active; the % refers to the signal ratio)
Method in brief: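 Cell-based bla reporter, HEK293H background, PPARg-driven UAS. Pre-incubation 5 h, 37C, 5% CO2. Compound 17 h, 37C. Substrate 1 h RT; fluorescence.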

[2] = biological target: Peroxisome proliferator-activated receptor gamma (Homo sapiens) (UniProt P37231); assay: qHTS assay to identify small molecule antagonists of the peroxisome proliferator-activated receptor gamma (PPARg) signaling pathway (AID 743191; calls by dose curve; further: series mostly up to about 63 µM; nearly all actives have a fitted effect of over 30% in size)
Method in brief: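 GeneBLAzer PPARg UAS-bla HEK293H cells, 5 h post-plating, exposed to compounds 17 h at 37C. LiveBLAzer B/G FRET substrate added for 1 h at room temperature; beta-lactamase reporter read by fluorescence intensity.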

[3] = qHTS assay for small molecule agonists of the antioxidant response element (ARE) signaling pathway (AID 743202; active means well fitted activation curve with a large enough effect in the signal ratio in the repeat runs, not every such curve was filed as active; the % refers to the signal ratio; further: potency means the concentration at half of the fitted maximal effect)
Method in brief: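 HepG2 ARE-bla cells; 16 h treatment at 37 C; FRET-based beta-lactamase fluorescence read after 2 h substrate incubation at room temperature.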

[4] = qHTS assay for small molecule agonists of the antioxidant response element (ARE) signaling pathway - cell viability counter screen (AID 743203; calls by dose curve; further: nearly all actives have a fitted effect of over 55% in size)
Method in brief: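 Measured in the same wells as the beta-lactamase ARE reporter, this read-out is CellTiter-Glo luminescence from HepG2 ARE-bla cells given compounds for 16 hrs.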

[5] = qHTS assay for small molecule activators of the heat shock response signaling pathway - cell viability counter screen (AID 743209); further: nearly all actives have a fitted effect of over 50% in size
Method in brief: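 Same-well multiplex: after 2.5 h room-temperature incubation with LiveBLAzer B/G substrate and fluorescence reading, CellTiter-Glo reagent was added to HSE-bla HeLa cells that had received compound for 5 h at 37 C; luminescence read after 30 min.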

[6] = qHTS assay for small molecule activators of the heat shock response signaling pathway (AID 743210; active means well fitted activation curve with a large enough effect in the signal ratio in the repeat runs, with a control signal flat, not every such curve was filed as active; the % refers to the signal ratio;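 further: HeLa cells with beta-lactamase reporter driven by heat shock elements; series mostly up to about 63 µM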)
Method in brief: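 Following overnight attachment, HSE-bla HeLa cells received test compounds for 5 h at 37 C; beta-lactamase activity was then detected via FRET substrate fluorescence.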

[7] = qHTS assay to identify small molecule agonists of the peroxisome proliferator-activated receptor delta (PPARd) signaling pathway - cell viability counter screen (AID 743211); further: nearly all actives have a fitted effect of over 55% in size
Method in brief: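 Tox21 library compounds, delivered in DMSO, were incubated 17 h with PPARd-bla HEK293H cells; cytotoxicity was taken from CellTiter-Glo luminescence read 30 min after reagent addition.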

[8] = biological target: Peroxisome proliferator-activated receptor delta (Homo sapiens) (UniProt Q03181); assay: qHTS assay to identify small molecule agonists of the peroxisome proliferator-activated receptor delta (PPARd) signaling pathway (AID 743212; calls by dose curve)
Method in brief: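 Tox21 library screened in GeneBLAzer PPARd UAS-bla HEK293H cells. After compound treatment at 37 C, a FRET-based beta-lactamase substrate was applied for 2 h and fluorescence recorded.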

[9] = qHTS assay to identify small molecule antagonists of the peroxisome proliferator-activated receptor delta (PPARd) signaling pathway - cell viability counter screen (AID 743213); further: nearly all actives have a fitted effect of over 50% in size
Method in brief: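 Same-well viability: cells pre-incubated 5 h, dosed with compound plus 300 nM L165041, kept 17 h at 37 C, FRET substrate 2 h RT, then CellTiter-Glo 30 min RT and luminescence.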

[10] = biological target: Peroxisome proliferator-activated receptor delta (Homo sapiens) (UniProt Q03181); assay: qHTS assay to identify small molecule antagonists of the peroxisome proliferator-activated receptor delta (PPARd) signaling pathway (AID 743215; active means well fitted inhibition curve with a large enough effect in the signal ratio in the repeat runs, not every such curve was filed as active; the % refers to the signal ratio;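 further: cells stimulated with agonist L165041 at 300 nM final during compound exposure; series mostly up to about 62 µM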)
Method in brief: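 Fluorescence from cleaved LiveBLAzer B/G FRET substrate (2 h, room temperature) reports PPARd-driven beta-lactamase in HEK293H UAS-bla cells. Cells had been treated 17 h at 37 C with compound plus 300 nM final L165041.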

[11] = biological target: Bile acid receptor (Homo sapiens) (UniProt Q96RI1); assay: qHTS assay to identify small molecule antagonists of the farnesoid-X-receptor (FXR) signaling pathway (AID 743217; active means well fitted inhibition curve with a large enough effect in the signal ratio in the repeat runs, not every such curve was filed as active; the % refers to the signal ratio)
Method in brief: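 FRET fluorescence after 2 h room-temperature LiveBLAzer loading gives the readout. Prior step: FXR-bla HEK 293T cells, seeded and incubated 5 h, received test compounds plus 50 uM final CDCA for 16 h at 37 °C.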

[12] = qHTS assay to identify small molecule agonists of the farnesoid-X-receptor (FXR) signaling pathway - cell viability counter screen (AID 743218); further: nearly all actives have a fitted effect of over 45% in size
Method in brief: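 Readout: CellTiter-Glo luminescence, 30 min RT, multiplexed after the FXR-bla FRET reading. HEK 293T FXR-UAS-bla cells received compound 5 h post-plating and were incubated 16 h at 37 C.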

[13] = biological target: Bile acid receptor (Homo sapiens) (UniProt Q96RI1); assay: qHTS assay to identify small molecule agonists of the farnesoid-X-receptor (FXR) signaling pathway (AID 743220; active means well fitted activation curve with a large enough effect in the signal ratio in the repeat runs, not every such curve was filed as active; the % refers to the signal ratio)
Method in brief: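 FXR-UAS-bla HEK 293T cells carrying a UAS-driven beta-lactamase reporter were plated for 5 h at 37C/5% CO2, then exposed to DMSO-dissolved Tox21 10K compounds for 16 h at 37C. A LiveBLAzer B/G FRET substrate was loaded for 2 h at room temperature before fluorescence reading.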

[14] = qHTS assay to identify small molecule antagonists of the farnesoid-X-receptor (FXR) signaling pathway - cell viability counter screen (AID 743221; active means well fitted cell-killing curve with a large enough effect in the repeat runs, not every such curve was filed as active; further: nearly all actives have a fitted effect of over 50% in size)
Method in brief: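 Cytotoxicity is taken from ATP luminescence (CellTiter-Glo, 30 min, room temperature) in FXR-bla HEK 293T cells previously incubated 16 h at 37 C with compound and chenodeoxycholic acid at 50 uM final.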

[15] = biological target: Vitamin D3 receptor (Homo sapiens) (UniProt P11473); assay: qHTS assay to identify small molecule agonists of the vitamin D receptor (VDR) signaling pathway (AID 743222; calls by dose curve)
Method in brief: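 Following 4 h attachment at 37C, VDR-bla cells (2,000 per well) received DMSO-dissolved compounds or controls. After 16 h incubation, LiveBLAzer B/G FRET substrate was added and fluorescence read 2 h later at room temperature.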

[16] = qHTS assay to identify small molecule agonists of the vitamin D receptor (VDR) signaling pathway - cell viability counter screen (AID 743224); further: series mostly up to about 63 µM; nearly all actives have a fitted effect of over 50% in size
Method in brief: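 In parallel with the bla FRET readout, cytotoxicity toward VDR-bla cells after 16 h compound exposure was assessed by CellTiter-Glo, with luminescence recorded after a 30 min room-temperature incubation.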

[17] = qHTS assay to identify small molecule antagonists of the peroxisome proliferator-activated receptor gamma (PPARg) signaling pathway - cell viability counter screen (AID 743194); further: nearly all actives have a fitted effect of over 55% in size
Method in brief: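 Cytotoxicity counter screen in PPARg-bla HEK293H cells, same wells as reporter assay. Compounds plus 50 nM rosiglitazone (final) for 17 h at 37 C, then viability read by CellTiter-Glo luminescence.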

[18] = biological target: Vitamin D3 receptor (Homo sapiens) (UniProt P11473); assay: qHTS assay to identify small molecule antagonists of the vitamin D receptor (VDR) signaling pathway (AID 743223; active means well fitted inhibition curve with a large enough effect in the signal ratio in the repeat runs, not every such curve was filed as active; the % refers to the signal ratio)
Method in brief: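 Quantitative HTS in VDR-bla reporter cells stimulated with 1alpha,25-dihydroxyvitamin D3, 3 nM final. Compound exposure 16 h, 37C, 5% CO2. Read-out: beta-lactamase FRET substrate fluorescence, 2 h RT.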

[19] = qHTS assay to identify small molecule antagonists of the vitamin D receptor (VDR) signaling pathway - cell viability counter screen (AID 743225); further: nearly all actives have a fitted effect of over 50% in size
Method in brief: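 Same-well multiplex: following 16 h treatment of HEK 293T cells carrying a UAS-driven beta-lactamase reporter with compound and agonist (3 nM final), and a 2 h FRET substrate step, CellTiter-Glo was added and luminescence read after 30 min.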

Sequence of Peroxisome proliferator-activated receptor delta (Homo sapiens) (Q03181 whole entry, looked up): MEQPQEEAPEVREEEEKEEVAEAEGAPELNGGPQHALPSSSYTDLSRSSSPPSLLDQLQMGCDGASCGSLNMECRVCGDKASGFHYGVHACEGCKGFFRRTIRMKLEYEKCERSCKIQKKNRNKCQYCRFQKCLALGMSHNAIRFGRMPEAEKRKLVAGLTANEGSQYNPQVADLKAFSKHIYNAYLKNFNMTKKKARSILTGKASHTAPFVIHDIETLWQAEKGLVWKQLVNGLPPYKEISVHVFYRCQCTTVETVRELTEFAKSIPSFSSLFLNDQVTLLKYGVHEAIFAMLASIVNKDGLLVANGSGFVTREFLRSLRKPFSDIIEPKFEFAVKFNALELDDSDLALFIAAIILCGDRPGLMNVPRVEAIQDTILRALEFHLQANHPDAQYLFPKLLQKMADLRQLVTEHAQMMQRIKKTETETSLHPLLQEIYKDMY
Sequence of Bile acid receptor (Homo sapiens) (Q96RI1 whole entry, looked up): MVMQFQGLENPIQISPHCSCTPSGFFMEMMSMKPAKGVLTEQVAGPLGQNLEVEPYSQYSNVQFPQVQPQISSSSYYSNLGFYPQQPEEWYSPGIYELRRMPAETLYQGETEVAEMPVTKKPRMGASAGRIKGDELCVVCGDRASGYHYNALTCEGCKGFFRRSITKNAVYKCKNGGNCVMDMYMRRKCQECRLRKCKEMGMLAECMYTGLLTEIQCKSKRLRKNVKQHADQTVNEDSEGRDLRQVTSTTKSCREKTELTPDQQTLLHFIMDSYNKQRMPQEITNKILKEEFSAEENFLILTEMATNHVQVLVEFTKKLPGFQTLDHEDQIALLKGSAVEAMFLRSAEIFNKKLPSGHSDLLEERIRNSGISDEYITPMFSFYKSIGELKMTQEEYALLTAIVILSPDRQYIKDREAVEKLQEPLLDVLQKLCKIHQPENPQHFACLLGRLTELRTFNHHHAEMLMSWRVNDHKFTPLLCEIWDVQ
Sequence of Vitamin D3 receptor (Homo sapiens) (P11473 whole entry, looked up): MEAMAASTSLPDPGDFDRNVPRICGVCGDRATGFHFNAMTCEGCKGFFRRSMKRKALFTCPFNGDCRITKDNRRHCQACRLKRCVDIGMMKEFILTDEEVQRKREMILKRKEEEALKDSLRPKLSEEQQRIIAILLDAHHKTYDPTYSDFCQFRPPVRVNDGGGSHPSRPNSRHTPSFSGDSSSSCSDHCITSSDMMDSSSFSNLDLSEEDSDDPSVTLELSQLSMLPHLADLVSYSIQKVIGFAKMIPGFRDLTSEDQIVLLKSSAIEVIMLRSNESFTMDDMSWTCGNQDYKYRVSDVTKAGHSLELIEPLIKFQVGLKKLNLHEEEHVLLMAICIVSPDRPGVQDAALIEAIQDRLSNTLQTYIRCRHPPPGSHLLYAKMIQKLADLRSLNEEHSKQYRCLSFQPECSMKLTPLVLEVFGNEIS
Sequence of Peroxisome proliferator-activated receptor gamma (Homo sapiens) (P37231 whole entry, looked up): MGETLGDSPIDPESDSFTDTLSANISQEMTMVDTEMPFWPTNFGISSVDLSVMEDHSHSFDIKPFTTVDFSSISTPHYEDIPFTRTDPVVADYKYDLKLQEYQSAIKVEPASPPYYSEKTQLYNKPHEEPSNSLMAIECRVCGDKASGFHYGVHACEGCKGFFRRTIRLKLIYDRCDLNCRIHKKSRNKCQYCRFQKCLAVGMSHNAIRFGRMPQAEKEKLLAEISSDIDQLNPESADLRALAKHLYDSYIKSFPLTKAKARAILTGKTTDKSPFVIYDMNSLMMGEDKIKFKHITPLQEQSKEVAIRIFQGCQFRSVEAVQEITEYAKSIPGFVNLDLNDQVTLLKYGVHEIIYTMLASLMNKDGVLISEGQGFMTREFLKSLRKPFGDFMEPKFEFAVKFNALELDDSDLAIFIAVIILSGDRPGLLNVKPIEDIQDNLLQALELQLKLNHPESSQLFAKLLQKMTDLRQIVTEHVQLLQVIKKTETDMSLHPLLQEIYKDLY

Compound	Potency [1]	Potency [2]	Potency [3]	Potency [4]	Potency [5]	outcome [6]	Potency [7]	outcome [8]	Potency [9]	outcome [10]	outcome [11]	Potency [12]	outcome [13]	Potency [14]	outcome [15]	Potency [16]	Potency [17]	Potency [18]	Potency [19]
O=[N+]([O-])c1cccc(Cl)c1Cl	inactive	inactive	inactive	inactive	inactive	inactive	inactive	inactive	inactive	inactive	inactive	inactive	inactive	inactive	inactive	inactive			
O=C(O)c1cn(C2CC2)c2cc(Cl)c(F)cc2c1=O			inactive	inactive	inactive	inactive	inactive		inactive	inactive				inactive	inactive	inactive	inactive	inactive	inactive
CC(C)(C)C(=O)OCOP(=O)(COCCn1cnc2c(N)ncnc21)OCOC(=O)C(C)(C)C	inactive		2110 nM (active)	inactive	inactive	inactive	inactive					inactive		inactive		inactive			inactive
CNCC[C@@H](Oc1ccccc1C)c1ccccc1				inactive		inactive			inactive	inactive		inactive		inactive	inactive		inactive	inactive	inactive
CC[C@]12CCCN3CCc4c(n(c5ccccc45)C(=O)C1)[C@@H]32	inactive		inactive	inactive	inactive	inactive	inactive	inactive	inactive	inactive		inactive		inactive		inactive	inactive		inactive
CCCCOCCOCCOCCOCCO	inactive		inactive	inactive	inactive		inactive	inactive	inactive	inactive				inactive	inactive	inactive	inactive		
CC(=O)N(CC(=O)N(C)C)c1ccccc1				inactive	inactive	inactive	inactive	inactive		inactive			inactive	inactive	inactive	inactive	inactive	inactive	inactive
Oc1ccc2c(c1)OCO2	inactive		inactive	inactive	inactive	inactive	inactive		inactive			inactive		inactive	inactive	inactive	inactive		inactive
O=C1[C@H](CC[C@H](O)c2ccc(F)cc2)[C@@H](c2ccc(O)cc2)N1c1ccc(F)cc1	inactive					inactive	inactive		inactive	inactive		inactive			inactive	inactive	inactive	inactive	inactive
